Reference: paper PMC7862700, “An all-to-all approach to the identification of sequence-specific readers for epigenetic DNA modifications on cytosine”

How the values were obtained:
Assay in all cases: DAPPL (digital affinity profiling via proximity ligation, sequencing); 10 mM Tris-HCl pH 7.5, 50 mM NaCl, 1 mM DTT, 4% glycerol, room temperature, 30 min; GST-TFs on glutathione beads, 16-mer random dsDNA library, 0.1% formaldehyde crosslink after washing; high values mean tight binding
Details in all cases: protein: recombinant; tags: N-terminal GST; dsDNA, one strand shown
ERF = biological target: T1, ERF (Homo sapiens, UniProt P50548 1-548)
T1 sequence: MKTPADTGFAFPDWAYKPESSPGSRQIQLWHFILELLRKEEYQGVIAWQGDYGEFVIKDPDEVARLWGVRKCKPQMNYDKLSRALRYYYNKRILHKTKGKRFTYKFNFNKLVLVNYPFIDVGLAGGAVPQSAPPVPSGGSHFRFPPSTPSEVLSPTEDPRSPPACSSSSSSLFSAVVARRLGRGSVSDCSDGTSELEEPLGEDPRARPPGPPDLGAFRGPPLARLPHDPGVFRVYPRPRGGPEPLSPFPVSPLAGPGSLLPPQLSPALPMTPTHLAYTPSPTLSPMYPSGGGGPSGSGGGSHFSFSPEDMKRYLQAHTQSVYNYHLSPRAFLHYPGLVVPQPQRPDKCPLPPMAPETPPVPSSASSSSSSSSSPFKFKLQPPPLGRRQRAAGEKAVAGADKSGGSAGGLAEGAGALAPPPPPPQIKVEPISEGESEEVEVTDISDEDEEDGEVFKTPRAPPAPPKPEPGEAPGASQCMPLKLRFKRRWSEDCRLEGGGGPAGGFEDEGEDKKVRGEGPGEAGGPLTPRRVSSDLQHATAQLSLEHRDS
Outline: (§1)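 A tag-only sample was pooled with DNA-barcoded human transcription factors that had been expressed in yeast as GST fusions and captured on glutathione beads. The pools were incubated for 30 min at room temperature with 200 nmole of a random double-stranded 16-mer DNA library in Tris/NaCl/DTT/glycerol buffer, then washed, crosslinked with 0.1% formaldehyde, proximity-ligated (BsaI/T4 ligase, 1 h, 37 °C), PCR-amplified and sequenced on an Illumina NextSeq500. Binding signal is each hexamer's read frequency for a factor divided by its frequency for the tag-only sample.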

ETV3L = biological target: T2, ETV3L (Homo sapiens, UniProt Q6ZN32 1-361)
T2 sequence: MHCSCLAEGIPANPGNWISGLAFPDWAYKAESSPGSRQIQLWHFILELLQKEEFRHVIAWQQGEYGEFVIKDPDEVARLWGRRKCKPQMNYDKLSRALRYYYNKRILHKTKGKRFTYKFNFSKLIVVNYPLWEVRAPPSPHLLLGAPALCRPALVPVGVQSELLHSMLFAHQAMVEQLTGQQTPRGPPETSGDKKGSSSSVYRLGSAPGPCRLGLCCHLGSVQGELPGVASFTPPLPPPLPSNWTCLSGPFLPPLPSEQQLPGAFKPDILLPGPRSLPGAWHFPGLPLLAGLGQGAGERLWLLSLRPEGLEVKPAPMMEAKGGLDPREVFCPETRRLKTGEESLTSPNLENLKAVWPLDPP
Outline: as §1

ETS2 = biological target: T3, ETS2 (Homo sapiens, UniProt P15036 1-469)
T3 sequence: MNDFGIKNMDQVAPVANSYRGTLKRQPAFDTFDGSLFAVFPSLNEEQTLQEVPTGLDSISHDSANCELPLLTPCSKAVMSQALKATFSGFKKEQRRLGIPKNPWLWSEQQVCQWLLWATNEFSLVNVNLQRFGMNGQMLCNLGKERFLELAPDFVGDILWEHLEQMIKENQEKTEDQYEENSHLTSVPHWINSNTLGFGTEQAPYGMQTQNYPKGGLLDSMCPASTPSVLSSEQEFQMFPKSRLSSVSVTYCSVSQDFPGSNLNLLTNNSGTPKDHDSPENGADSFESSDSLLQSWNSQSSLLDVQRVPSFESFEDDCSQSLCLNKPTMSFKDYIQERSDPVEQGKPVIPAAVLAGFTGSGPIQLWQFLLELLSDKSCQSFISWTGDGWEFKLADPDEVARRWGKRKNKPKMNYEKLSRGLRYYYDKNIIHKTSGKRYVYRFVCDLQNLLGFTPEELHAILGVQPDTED
Outline: as §1

SPDEF = biological target: T4, SPDEF (Homo sapiens, UniProt O95238 1-335)
T4 sequence: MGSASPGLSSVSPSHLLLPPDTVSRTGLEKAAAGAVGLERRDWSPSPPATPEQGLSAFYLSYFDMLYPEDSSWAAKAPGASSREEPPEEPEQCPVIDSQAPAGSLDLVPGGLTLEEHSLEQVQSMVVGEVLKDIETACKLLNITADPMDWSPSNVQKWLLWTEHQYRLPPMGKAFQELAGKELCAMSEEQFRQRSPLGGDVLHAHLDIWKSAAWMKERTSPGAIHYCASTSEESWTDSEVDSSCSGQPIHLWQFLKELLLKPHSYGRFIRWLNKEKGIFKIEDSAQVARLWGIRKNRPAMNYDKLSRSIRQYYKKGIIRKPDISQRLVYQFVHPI
Outline: as §1

ETV7 = biological target: T5, ETV7 (Homo sapiens, UniProt Q9Y603 1-341)
T5 sequence: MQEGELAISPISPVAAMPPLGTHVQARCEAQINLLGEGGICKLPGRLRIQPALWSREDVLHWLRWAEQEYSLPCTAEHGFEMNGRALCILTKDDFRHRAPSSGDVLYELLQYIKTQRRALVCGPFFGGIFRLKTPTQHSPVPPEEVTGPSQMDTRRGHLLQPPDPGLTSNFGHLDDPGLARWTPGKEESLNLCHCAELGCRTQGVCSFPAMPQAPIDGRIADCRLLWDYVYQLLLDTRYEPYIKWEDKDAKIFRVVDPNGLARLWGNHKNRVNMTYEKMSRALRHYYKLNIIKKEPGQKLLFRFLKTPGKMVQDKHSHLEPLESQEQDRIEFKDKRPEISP
Outline: as §1

ELF5 = biological target: T6, ELF5 (Homo sapiens, UniProt Q9UKW6-2 1-255)
T6 sequence: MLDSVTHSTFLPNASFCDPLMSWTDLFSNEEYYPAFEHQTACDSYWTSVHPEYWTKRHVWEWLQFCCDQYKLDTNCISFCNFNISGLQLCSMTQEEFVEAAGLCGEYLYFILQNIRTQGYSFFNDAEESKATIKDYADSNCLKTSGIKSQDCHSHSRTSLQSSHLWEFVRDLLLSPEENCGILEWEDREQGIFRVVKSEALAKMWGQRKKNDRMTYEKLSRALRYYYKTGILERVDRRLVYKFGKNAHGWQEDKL
Outline: as §1

ETV3 = biological target: T7, ETV3 (Homo sapiens, UniProt P41162-2 1-143)
T7 sequence: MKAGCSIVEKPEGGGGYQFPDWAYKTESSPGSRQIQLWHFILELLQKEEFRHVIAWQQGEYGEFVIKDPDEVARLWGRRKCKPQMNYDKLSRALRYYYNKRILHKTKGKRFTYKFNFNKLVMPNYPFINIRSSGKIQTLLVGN
Outline: as §1

ETV6 = ETV6 (Homo sapiens, UniProt P41212 1-452)
Outline: as §1

Chain of ETV6 (P41212 whole entry): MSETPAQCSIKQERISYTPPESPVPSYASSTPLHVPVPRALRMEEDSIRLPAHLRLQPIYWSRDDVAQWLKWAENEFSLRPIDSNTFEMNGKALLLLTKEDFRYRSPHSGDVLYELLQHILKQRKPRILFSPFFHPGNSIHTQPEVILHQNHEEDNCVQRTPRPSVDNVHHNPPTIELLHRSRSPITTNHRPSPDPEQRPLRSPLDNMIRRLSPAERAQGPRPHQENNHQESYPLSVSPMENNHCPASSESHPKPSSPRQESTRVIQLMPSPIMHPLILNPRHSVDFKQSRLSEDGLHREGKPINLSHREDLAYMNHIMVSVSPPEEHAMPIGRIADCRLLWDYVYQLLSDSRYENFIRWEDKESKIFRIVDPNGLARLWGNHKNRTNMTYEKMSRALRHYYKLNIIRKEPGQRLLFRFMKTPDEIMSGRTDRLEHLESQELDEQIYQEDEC

| Sequence | binding signal (ERF) | binding signal (ETV3L) | binding signal (ETS2) | binding signal (SPDEF) | binding signal (ETV7) | binding signal (ELF5) | binding signal (ETV3) | binding signal (ETV6) |
| --- | --- | --- | --- | --- | --- | --- | --- | --- |
| GTTCAA | 1.14 fold enrichment (6-mer frequency, TF over GST control) | 1.19 fold enrichment (6-mer frequency, TF over GST control) | 1.14 fold enrichment (6-mer frequency, TF over GST control) | 1.22 fold enrichment (6-mer frequency, TF over GST control) | 1.03 fold enrichment (6-mer frequency, TF over GST control) | 1.12 fold enrichment (6-mer frequency, TF over GST control) | 1.15 fold enrichment (6-mer frequency, TF over GST control) | 1.16 fold enrichment (6-mer frequency, TF over GST control) |
| CCGCGT | 1.08 fold enrichment (6-mer frequency, TF over GST control) | 1.11 fold enrichment (6-mer frequency, TF over GST control) | 1.13 fold enrichment (6-mer frequency, TF over GST control) | 1.12 fold enrichment (6-mer frequency, TF over GST control) | 1.21 fold enrichment (6-mer frequency, TF over GST control) | 1.27 fold enrichment (6-mer frequency, TF over GST control) | 1.13 fold enrichment (6-mer frequency, TF over GST control) | 1.16 fold enrichment (6-mer frequency, TF over GST control) |
| TGAAAA | 1.04 fold enrichment (6-mer frequency, TF over GST control) | 1.07 fold enrichment (6-mer frequency, TF over GST control) | 1.11 fold enrichment (6-mer frequency, TF over GST control) | 1.01 fold enrichment (6-mer frequency, TF over GST control) | 1.07 fold enrichment (6-mer frequency, TF over GST control) | 1.06 fold enrichment (6-mer frequency, TF over GST control) |  |  |
| CGTTAC | 1.16 fold enrichment (6-mer frequency, TF over GST control) | 1.18 fold enrichment (6-mer frequency, TF over GST control) | 1.23 fold enrichment (6-mer frequency, TF over GST control) | 1.1 fold enrichment (6-mer frequency, TF over GST control) | 1.11 fold enrichment (6-mer frequency, TF over GST control) | 1.15 fold enrichment (6-mer frequency, TF over GST control) | 1.14 fold enrichment (6-mer frequency, TF over GST control) | 1.12 fold enrichment (6-mer frequency, TF over GST control) |
| ACTTGT | 1.28 fold enrichment (6-mer frequency, TF over GST control) | 1.23 fold enrichment (6-mer frequency, TF over GST control) | 1.36 fold enrichment (6-mer frequency, TF over GST control) | 1.22 fold enrichment (6-mer frequency, TF over GST control) | 1.2 fold enrichment (6-mer frequency, TF over GST control) | 1.28 fold enrichment (6-mer frequency, TF over GST control) | 1.36 fold enrichment (6-mer frequency, TF over GST control) | 1.32 fold enrichment (6-mer frequency, TF over GST control) |
| ATATGT | 1.25 fold enrichment (6-mer frequency, TF over GST control) | 1.17 fold enrichment (6-mer frequency, TF over GST control) | 1.19 fold enrichment (6-mer frequency, TF over GST control) | 1.13 fold enrichment (6-mer frequency, TF over GST control) | 1.16 fold enrichment (6-mer frequency, TF over GST control) | 1.13 fold enrichment (6-mer frequency, TF over GST control) | 1.1 fold enrichment (6-mer frequency, TF over GST control) | 1.07 fold enrichment (6-mer frequency, TF over GST control) |
| GTCTCT | 1.16 fold enrichment (6-mer frequency, TF over GST control) | 1.35 fold enrichment (6-mer frequency, TF over GST control) | 1.32 fold enrichment (6-mer frequency, TF over GST control) | 1.15 fold enrichment (6-mer frequency, TF over GST control) | 1.02 fold enrichment (6-mer frequency, TF over GST control) | 1.11 fold enrichment (6-mer frequency, TF over GST control) | 1.27 fold enrichment (6-mer frequency, TF over GST control) | 1.19 fold enrichment (6-mer frequency, TF over GST control) |
| ATTGTC | 1.23 fold enrichment (6-mer frequency, TF over GST control) | 1.14 fold enrichment (6-mer frequency, TF over GST control) | 1.17 fold enrichment (6-mer frequency, TF over GST control) | 1.17 fold enrichment (6-mer frequency, TF over GST control) | 1.23 fold enrichment (6-mer frequency, TF over GST control) | 1.2 fold enrichment (6-mer frequency, TF over GST control) | 1.22 fold enrichment (6-mer frequency, TF over GST control) | 1.13 fold enrichment (6-mer frequency, TF over GST control) |
| TACTGC | 1.14 fold enrichment (6-mer frequency, TF over GST control) | 1.17 fold enrichment (6-mer frequency, TF over GST control) | 1.2 fold enrichment (6-mer frequency, TF over GST control) | 1.26 fold enrichment (6-mer frequency, TF over GST control) | 1.2 fold enrichment (6-mer frequency, TF over GST control) | 1.17 fold enrichment (6-mer frequency, TF over GST control) | 1.31 fold enrichment (6-mer frequency, TF over GST control) | 1.26 fold enrichment (6-mer frequency, TF over GST control) |
| CCGCTA | 1.38 fold enrichment (6-mer frequency, TF over GST control) | 1.27 fold enrichment (6-mer frequency, TF over GST control) | 1.32 fold enrichment (6-mer frequency, TF over GST control) | 1.38 fold enrichment (6-mer frequency, TF over GST control) | 1.36 fold enrichment (6-mer frequency, TF over GST control) | 1.41 fold enrichment (6-mer frequency, TF over GST control) | 1.34 fold enrichment (6-mer frequency, TF over GST control) | 1.4 fold enrichment (6-mer frequency, TF over GST control) |
| TGCAAA | 1.13 fold enrichment (6-mer frequency, TF over GST control) | 1.15 fold enrichment (6-mer frequency, TF over GST control) | 1.05 fold enrichment (6-mer frequency, TF over GST control) | 1.1 fold enrichment (6-mer frequency, TF over GST control) | 1.09 fold enrichment (6-mer frequency, TF over GST control) | 1.05 fold enrichment (6-mer frequency, TF over GST control) | 1.06 fold enrichment (6-mer frequency, TF over GST control) | 1.06 fold enrichment (6-mer frequency, TF over GST control) |
| ATCCGA | 1.22 fold enrichment (6-mer frequency, TF over GST control) | 1.24 fold enrichment (6-mer frequency, TF over GST control) | 1.08 fold enrichment (6-mer frequency, TF over GST control) | 1.26 fold enrichment (6-mer frequency, TF over GST control) | 1.15 fold enrichment (6-mer frequency, TF over GST control) | 1.25 fold enrichment (6-mer frequency, TF over GST control) | 1.11 fold enrichment (6-mer frequency, TF over GST control) | 1.24 fold enrichment (6-mer frequency, TF over GST control) |
| ATTACT | 1.37 fold enrichment (6-mer frequency, TF over GST control) | 1.23 fold enrichment (6-mer frequency, TF over GST control) | 1.31 fold enrichment (6-mer frequency, TF over GST control) | 1.26 fold enrichment (6-mer frequency, TF over GST control) | 1.25 fold enrichment (6-mer frequency, TF over GST control) | 1.25 fold enrichment (6-mer frequency, TF over GST control) | 1.29 fold enrichment (6-mer frequency, TF over GST control) | 1.37 fold enrichment (6-mer frequency, TF over GST control) |
| CGGATG | 1.39 fold enrichment (6-mer frequency, TF over GST control) | 1.62 fold enrichment (6-mer frequency, TF over GST control) | 1.83 fold enrichment (6-mer frequency, TF over GST control) | 3.14 fold enrichment (6-mer frequency, TF over GST control) | 1.41 fold enrichment (6-mer frequency, TF over GST control) | 1.75 fold enrichment (6-mer frequency, TF over GST control) | 1.75 fold enrichment (6-mer frequency, TF over GST control) | 1.5 fold enrichment (6-mer frequency, TF over GST control) |
| TACTAG | 1.07 fold enrichment (6-mer frequency, TF over GST control) | 1.04 fold enrichment (6-mer frequency, TF over GST control) | 1 fold enrichment (6-mer frequency, TF over GST control) | 1.01 fold enrichment (6-mer frequency, TF over GST control) | 1 fold enrichment (6-mer frequency, TF over GST control) |  |  |  |
